Several values for one entry are separate records, joined by “and”; a condition that tells them apart may be missing. Identical values can stand only once. In all, about 5,500 compounds went through this assay and about 2,000 (36%) were called active. Not shown: some 18% with an inconclusive outcome. No stated cut-off is given here; in the data, active means normalized growth mostly below about 0.91 (no sharp cut-off); inconclusive means no clear call, values can overlap the other calls; inactive means mostly above about 0.92. This is one part of the list.
Experiment: chemical genetic growth profiling, strain panel (AID 1159580);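 further: tested at 20 µM; growth read once vehicle control cultures reached saturation at 30 °C; 1 = growth at the plate median or of vehicle wells; lower values mean less growth of the strain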
Settings: S. cerevisiae deletion strains, growth OD
[1] = locus YAL013W, strain DEP1, active compounds read low
[2] = locus YBR229C, strain ROT2, active compounds read low
[3] = locus YCL061C, strain MRC1, active compounds read low
[4] = locus YDL101C, strain DUN1, active compounds read low
[5] = locus YDL134C, strain PPH21, active compounds read low
[6] = locus YEL061C, strain CIN8, active compounds read low
[7] = locus YGR078C, strain PAC10, active compounds read low
[8] = locus YHR030C, strain SLT2, active compounds read low
[9] = locus YJL187C, strain SWE1, active compounds read low
[10] = locus YJR043C, strain POL32, active compounds read low
[11] = locus YLR039C, strain RIC1, active compounds read low
[12] = locus YLR262C, strain YPT6, active compounds read low
[13] = locus YMR307W, strain GAS1, active compounds read low
[14] = locus YNL322C, strain KRE1, active compounds read low
[15] = locus YPL055C, strain LGE1, active compounds read low
[16] = locus YPL241C, strain CIN2, active compounds read low
[17] = locus YMR263W, strain SAP30, active compounds read low

Measured: normalized growth

CC1(C)[C@@H]2CC[C@@]1(C)C(=O)C2
inactive: [1] 0.962 | locus YAL021C, strain ccr4, active compounds read low 0.97 | locus YAL026C, strain drs2, active compounds read low 1.03 | locus YAL030W, strain snc1, active compounds read low 1.02 | locus YBL061C, strain skt5, active compounds read low 1.02 | locus YBR009C, strain hhf1, active compounds read low 1.01 | locus YBR021W, strain FUR4, active compounds read low 1 | locus YBR023C, strain chs3, active compounds read low 1.01 | locus YBR171W, strain sec66, active compounds read low 1.02 | [2] 0.99 | locus YBR231C, strain swc5, active compounds read low 1.01 | locus YBR279W, strain paf1, active compounds read low 0.993 | locus YCL011C, strain gbp2, active compounds read low 1 | locus YCL016C, strain dcc1, active compounds read low 0.987 | locus YCL029C, strain bik1, active compounds read low 1 | [3] 1.02 | locus YCL069W, strain vba3, active compounds read low 1.02 | locus YCR088W, strain abp1, active compounds read low 1.01 | locus YDL005C, strain med2, active compounds read low 1.01 | locus YDL035C, strain GPR1, active compounds read low 1.01 | locus YDL040C, strain nat1, active compounds read low 1 | locus YDL074C, strain BRE1, active compounds read low 1.02 | [4] 1 | [5] 0.994 | locus YDL185W, strain tfp1, active compounds read low 1 | locus YDL192W, strain arf1, active compounds read low 1 | locus YDR001C, strain nth1, active compounds read low 1.01 | locus YDR069C, strain doa4, active compounds read low 1.02 | locus YDR101C, strain arx1, active compounds read low 0.995 | locus YDR137W, strain rgp1, active compounds read low 1.02 | locus YDR159W, strain sac3, active compounds read low 1.06 | locus YDR162C, strain NBP2, active compounds read low 1.01 | locus YDR195W, strain ref2 0.972 | locus YDR297W, strain sur2, active compounds read low 1.02 | locus YDR318W, strain mcm21, active compounds read low 0.996 | locus YDR334W, strain swr1, active compounds read low 1.01 | locus YDR335W, strain msn5, active compounds read low 0.993 | locus YDR388W, active compounds read low 1.01 | locus YDR392W, strain spt3, active compounds read low 0.902 | locus YDR502C, strain sam2, active compounds read low 0.995 | locus YEL003W, strain gim4, active compounds read low 1.01 | locus YEL037C, strain rad23, active compounds read low 1 | locus YEL061C, strain CIN8 (second series), active compounds read low 1 | [6] 1 | locus YER015W, strain faa2, active compounds read low 1.01 | locus YER016W, strain bim1, active compounds read low 1.01 | locus YER110C, active compounds read low 1.01 | locus YER111C, strain swi4, active compounds read low 1.01 | locus YER155C, strain BEM2 (second series), active compounds read low 1.02 | locus YER155C, strain BEM2, active compounds read low 0.982 | locus YER167W, strain BCK2, active compounds read low 0.992 | locus YFR010W, strain ubp6, active compounds read low 1.02 | locus YGL078C, strain dbp3, active compounds read low 0.996 | locus YGL086W, strain mad1, active compounds read low 0.995 | locus YGL167C, strain pmr1, active compounds read low 1.01 | locus YGL173C, strain kem1, active compounds read low 1.03 | locus YGL227W, strain vid30, active compounds read low 1.01 | locus YGL240W, strain doc1, active compounds read low 1.01 | locus YGL248W, strain PDE1, active compounds read low 0.99 | locus YGL253W, strain hxk2, active compounds read low 1.02 | [7] 1.01 | locus YGR135W, strain pre9, active compounds read low 0.996 | locus YGR252W, strain gcn5, active compounds read low 0.937 | locus YHR013C, strain ard1, active compounds read low 0.991 | locus YHR027C, strain rpn1, active compounds read low 1.02 | [8] 1 and 1.03 | locus YHR079C, strain IRE1 (second series), active compounds read low 0.997 | locus YHR079C, strain IRE1, active compounds read low 1.05 | locus YHR094C, strain hxt1, active compounds read low 1 | locus YHR129C, strain ARP1, active compounds read low 1 | locus YHR142W, strain chs7, active compounds read low 0.989 | locus YHR200W, strain rpn10, active compounds read low 1 | locus YIL066C, strain RNR3, active compounds read low 1.03 | locus YIL073C, strain SPO22, active compounds read low 1.02 | locus YIL125W, strain kgd1, active compounds read low 1 | locus YIR030C, strain dcg1, active compounds read low 0.996 | locus YJL092W, strain hpr5, active compounds read low 1.01 | locus YJL095W, strain BCK1 (second series), active compounds read low 1.01 | locus YJL095W, strain BCK1, active compounds read low 1.02 and 1.05 | locus YJL115W, strain asf1, active compounds read low 1.01 | locus YJL129C, strain trk1, active compounds read low 1.03 | locus YJL134W, strain LCB3, active compounds read low 0.995 | locus YJL154C, strain vps35, active compounds read low 1.01 | locus YJL164C, strain tpk1, active compounds read low 0.98 | locus YJL166W, strain qcr8, active compounds read low 1.03 | locus YJL168C, strain set2, active compounds read low 1.01 | locus YJL187C, strain SWE1 (second series), active compounds read low 1.01 | [9] 1 | [10] 1.01 | locus YJR066W, strain TOR1, active compounds read low 0.973 | locus YKL009W, strain mrt4, active compounds read low 0.987 | locus YKL068W, active compounds read low 0.992 | locus YKL085W, strain MDH1 (second series), active compounds read low 1.01 | locus YKL085W, strain MDH1, active compounds read low 1.01 | locus YKL160W, strain elf1, active compounds read low 0.976 | locus YKR001C, strain vps1, active compounds read low 0.992 | locus YKR026C, strain gcn3, active compounds read low 1.01 | locus YKR091W, strain srl3, active compounds read low 0.996 | locus YLL001W, strain dnm1, active compounds read low 0.962 | locus YLL026W, active compounds read low 1.01 | locus YLL041C, strain sdh2, active compounds read low 1.01 | locus YLR027C, strain aat2, active compounds read low 1.01 | [11] 1.03 | locus YLR058C, strain SHM2, active compounds read low 1 | locus YLR102C, strain apc9, active compounds read low 0.992 | locus YLR113W, strain HOG1, active compounds read low 1.05 | locus YLR221C, strain rsa3, active compounds read low 1.05 | locus YLR258W, strain gsy2, active compounds read low 0.986 | locus YLR262C, strain YPT6 (second series), active compounds read low 1.01 | [12] 1.05 | locus YLR268W, strain sec22, active compounds read low 0.987 | locus YLR320W, strain mms22, active compounds read low 1.04 | locus YLR330W, strain CHS5, active compounds read low 0.996 | locus YLR342W, strain FKS1 (second series), active compounds read low 1.02 | locus YLR342W, strain FKS1, active compounds read low 1.01 | locus YLR357W, strain rsc2, active compounds read low 0.993 | locus YLR370C, strain arc18, active compounds read low 1.01 | locus YLR371W, strain rom2, active compounds read low 1 | locus YLR384C, strain iki3, active compounds read low 1.02 | locus YLR418C, strain cdc73, active compounds read low 0.994 | locus YML016C, strain PPZ1, active compounds read low 0.997 | locus YML032C, strain rad52, active compounds read low 1 | locus YML120C, strain ndi1, active compounds read low 0.981 | locus YML124C, strain tub3, active compounds read low 1.01 | locus YMR058W, strain fet3, active compounds read low 1.03 | locus YMR078C, strain ctf18, active compounds read low 1.01 | locus YMR125W, strain sto1, active compounds read low 0.987 | locus YMR129W, active compounds read low 1 | locus YMR205C, strain PFK2, active compounds read low 1 | locus YMR223W, strain ubp8, active compounds read low 1 | locus YMR231W, strain pep5, active compounds read low 1.01 | [13] 0.98 | locus YNL067W, strain RPL9B, active compounds read low 1 | locus YNL071W, strain lat1, active compounds read low 1.01 | locus YNL183C, strain NPR1, active compounds read low 0.985 | locus YNL209W, strain ssb2, active compounds read low 0.991 | locus YNL233W, strain BNI4, active compounds read low 1.01 | locus YNL248C, strain rpa49, active compounds read low 1.04 | locus YNL250W, strain rad50, active compounds read low 1.03 | locus YNL271C, strain bni1, active compounds read low 1 | locus YNL298W, strain CLA4, active compounds read low 0.99 | locus YNL307C, strain MCK1, active compounds read low 0.997 | locus YNL322C, strain KRE1 (second series), active compounds read low 1.01 | [14] 0.985 | locus YNR049C, strain mso1, active compounds read low 1.01 | locus YNR052C, strain pop2, active compounds read low 0.999 | locus YOL012C, strain htz1 1.32 | locus YOL147C, strain pex11, active compounds read low 1 | locus YOR001W, strain rrp6, active compounds read low 1.07 | locus YOR061W, strain CKA2, active compounds read low 1.01 | locus YOR069W, strain VPS5, active compounds read low 1 | locus YOR070C, strain gyp1, active compounds read low 1.03 | locus YOR080W, strain dia2, active compounds read low 1.01 | locus YOR083W, strain WHI5, active compounds read low 0.973 | locus YOR106W, strain vam3, active compounds read low 0.991 | locus YOR136W, strain idh2, active compounds read low 0.991 | locus YOR144C, strain elg1, active compounds read low 0.996 | locus YOR184W, strain ser1, active compounds read low 0.992 | locus YOR231W, strain MKK1, active compounds read low 1.05 | locus YOR265W, strain rbl2, active compounds read low 1 | locus YOR270C, strain vph1, active compounds read low 1.06 | locus YOR290C, strain snf2, active compounds read low 0.969 | locus YOR316C, strain cot1, active compounds read low 0.999 | locus YPL051W, strain arl3, active compounds read low 0.997 | [15] 1 | locus YPL078C, strain atp4, active compounds read low 0.966 | locus YPL106C, strain sse1, active compounds read low 1.01 | locus YPL240C, strain hsp82, active compounds read low 1.01 | [16] 1 | locus YPL256C, strain CLN2, active compounds read low 1.01 | locus YPR119W, strain clb2, active compounds read low 0.998 | locus YPR141C, strain kar3, active compounds read low 0.986 | locus YPR163C, strain tif3, active compounds read low 0.999 | locus YPR167C, strain met16, active compounds read low 1 | strain wtn01, active compounds read low 0.987

COC(OC)c1ccc(C#N)c(=S)[nH]1
inactive: [1] 1.01 | [2] 1.02 | [3] 1.01 | [4] 1 | [5] 1.01 | locus YDR150W, strain NUM1, active compounds read low 0.996 | [6] 1.01 | [7] 0.989 | [8] 1.08 | locus YHR087W, strain rtc3, active compounds read low 1.03 | [9] 0.994 | [10] 1.01 | locus YJR075W, strain HOC1, active compounds read low 1 | [11] 1.05 | locus YLR058C, strain SHM2 (second series), active compounds read low 1.01 | locus YLR085C, strain ARP6, active compounds read low 1.16 | [12] 1 | locus YML094W, strain GIM5, active compounds read low 1.04 | locus YMR219W, strain ESC1, active compounds read low 1.01 | [17] 1.02 | [13] 1.06 | locus YNL153C, strain GIM3, active compounds read low 1 | locus YNL298W, strain CLA4 (second series), active compounds read low 1.02 | [14] 1.01 | locus YNR030W, strain Alg12, active compounds read low 0.992 | [15] 1.04 | [16] 1.11 | locus YPR135W, strain CTF4, active compounds read low 1.1

CCC1(O)C(=O)OCc2c1cc1n(c2=O)Cc2cc3ccccc3nc2-1 (centres undefined)
inactive: locus YAL040C, strain CLN3, active compounds read low 0.953 | locus YCL061C, strain MRC1 (second series), active compounds read low 0.977 | locus YER002W, strain NOP16, active compounds read low 0.971 | [7] 1.01 | [17] 0.98 | locus YNL128W, strain TEP1, active compounds read low 0.906 | locus YNL175C, strain NOP13, active compounds read low 0.998 | locus YNL197C, strain WHI3, active compounds read low 0.976 | [14] 0.971 | [16] 0.984
active: [1] 0.872 | locus YDR363W, strain ESC2, active compounds read low 0.724 | locus YGR229C, strain SMI1, active compounds read low 0.672 | [13] 0.904 | locus YNL224C, strain SQS1, active compounds read low 0.897 | locus YOR083W, strain WHI5 (second series), active compounds read low 0.867

Source: PubChem BioAssay AID1159580 (chemical genetic matrix, 2015)
